Results from PubChem BioAssay (NCATS).
Values joined by “and” are separate entries in the source; they are usually repeats but may differ in a detail not shown here. Equal values may be shown once. Inconclusive results are not listed. Active and inactive are the calls of the source. Calls come from the whole dose curve. Bridge positions count the residues as written; N and C are the ends. Square brackets hold non-standard residues; d marks the D form. Peptide text beside a SMILES is read from it. * marks the point of attachment. Octanoyl(6-Me) = CCC(C)CCCCC(=O)*; Dab = NCC[CH](N)C(=O)O

Assays:
[1] = Primary qHTS for inhibitors of SARS-S pseudo-typed particle cell entry (AID 1479145); conditions: SARS-S pseudotyped particle cell entry, luciferase reporter; series mostly up to 57.1 µM; note: nearly all actives have a fitted effect of over 45% in size
[2] = Primary qHTS for Huh7 cytotoxicity: counterscreen for inhibitors of MERS-S pseudotyped particle cell entry (AID 1479147); conditions: cell viability read-out; series mostly up to 57.1 µM; for activity change, negative = cytotoxicity: % is set by controls: 0 for no effect and ±100 for the full control effect
[3] = Primary qHTS for inhibitors of MERS-S pseudo-typed particle cell entry (AID 1479149); conditions: MERS-S pseudotyped particle entry, luciferase; series mostly up to 57.1 µM; note: nearly all actives have a fitted effect of over 60% in size; for activity change, negative = inhibition: % is set by controls: 0 for no effect and ±100 for the full control effect
[4] = Primary qHTS for Vero E6 cytotoxicity: counterscreen for inhibitors of SARS-S pseudo-typed particle cell entry (AID 1479150); conditions: cell viability; series mostly up to 57.1 µM; for activity change, negative = cytotoxicity: % is set by controls: 0 for no effect and ±100 for the full control effect
[5] = Cytotoxicity counterscreen for inhibitors of SARS-CoV-2 cell entry (AID 1645845); conditions: cell viability (SARS-CoV-2 entry assay cells); series mostly up to 57.1 µM; note: nearly all actives have a fitted effect of over 50% in size; for activity change, negative = cytotoxicity: % is set by controls: 0 for no effect and ±100 for the full control effect
Outline: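 48 h compound treatment (after 1 h preincubation), HEK293-ACE2 cells, 37 C/5% CO2; ATP luminescence endpoint; normalized to cell wells and media blanks.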

[6] = Primary qHTS to identify inhibitors of SARS-CoV-2 cell entry (AID 1645846); conditions: SARS-CoV-2 pseudovirus cell entry assay, luminescence; activity change, negative = inhibition: at 57.1 µM (top of the series) unless noted; note: nearly all actives have a fitted effect of over 45% in size
Outline: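 HEK293-ACE2 (Expi293F, stable hACE2), 1500 cells/well, o/n 37C; cpd 23 nL pin, 1 h; MLV-PP w/ SARS-CoV-2-S (Wuhan-Hu-1, Δ19 C-term); 48 h 37C; Bright-Glo luminescence; normalized vs S-PP and bald PP.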

C[C@@H](O)[C@H]1C(=O)N2C(C(=O)O)=C(S[C@@H]3CN[C@H](C(=O)Nc4cccc(C(=O)O)c4)C3)[C@H](C)[C@H]12
inactive: Potency [1] | Potency [2] | Potency [3] | Potency [4] | Potency [5]
0.84%: activity change, negative = inhibition [6]

CC(=O)OCC(=O)[C@@]1(O)[C@H](C)C[C@H]2[C@@H]3C[C@H](F)C4=CC(=O)C=C[C@]4(C)[C@H]3[C@@H](O)C[C@@]21C
inactive: Potency [1] | Potency [2] | Potency [3] | Potency [4] | Potency [5]
-11.4%: activity change, negative = inhibition [6]

C[C@]12C=CC(=O)C=C1CCC1C2[C@@H](O)C[C@@]2(C)C1CC[C@]2(O)C(=O)COC(=O)CCC(=O)O (some centres not stated)
-21.3%: activity change, negative = inhibition [6]
inactive: Potency [1] | Potency [2] | Potency [3] | Potency [4] | Potency [5]

O=C(CCc1ccc(O)cc1)c1c(O)cc(O)cc1O[C@@H]1O[C@H](CO)[C@@H](O)[C@H](O)[C@H]1O
0.14% and -17.3%: activity change, negative = inhibition [6]
inactive: Potency [1] | Potency [2] | Potency [3] | Potency [4] | Potency [5]

C=CC1=C(C(=O)O)N2C(=O)[C@@H](NC(=O)/C(=N\OCC(=O)O)c3csc(N)n3)[C@H]2SC1
-7.67%: activity change, negative = inhibition [6]
inactive: Potency [1] | Potency [2] | Potency [3] | Potency [4] | Potency [5]

CCC(O)c1ccccc1 (configuration not stated)
inactive: Potency [1] | Potency [2] | Potency [3] | Potency [4] | Potency [5]
-0.957%: activity change, negative = inhibition [6]

Cn1cc(OCC(O)CNC(C)(C)C)c2ccccc2c1=O (configuration not stated)
-17.6%: activity change, negative = inhibition [6]
inactive: Potency [1] | Potency [2] | Potency [3] | Potency [4] | Potency [5]

Cn1nnc(-c2ccc(-c3ccc(N4C[C@@H](CO)OC4=O)cc3F)cn2)n1
inactive: Potency [1] | Potency [2] | Potency [3] | Potency [4] | Potency [5] | Potency [6]

CC(=O)OCC(=O)[C@@]1(O)[C@H](C)C[C@H]2[C@@H]3C[C@H](F)C4=CC(=O)C=C[C@]4(C)[C@@]3(F)[C@@H](O)C[C@@]21C
inactive: Potency [1] | Potency [2] | Potency [3] | Potency [4] | Potency [5] | Potency [6]

C=CC[N+]1([C@H]2C[C@H]3[C@@H]4CC[C@H]5C[C@H](O)[C@@H](N6CCOCC6)C[C@]5(C)[C@H]4CC[C@]3(C)[C@H]2OC(C)=O)CCCC1
inactive: Potency [1] | Potency [2] | Potency [3] | Potency [4] | Potency [5]
-19.7% and -28.9%: activity change, negative = inhibition [6]

CCC(C)CCCCC(=O)NC(CCN)C(=O)NC(C(=O)NC(CCN)C(=O)NC1CCNC(=O)C(C(C)O)NC(=O)C(CCN)NC(=O)C(CCN)NC(=O)C(CC(C)C)NC(=O)C(Cc2ccccc2)NC(=O)C(CCN)NC1=O)C(C)O (configuration not stated) ({Octanoyl(6-Me)}-[Dab]T[Dab][Dab][Dab]FL[Dab][Dab]T; lactam 4-C; configuration not given here)
inactive: Potency [1] | Potency [2] | Potency [3] | Potency [4] | Potency [5]
-13.5% [at 27.1 µM]: activity change, negative = inhibition [6]

COc1ccc(CC(C)(C)NC[C@H](O)c2cc(O)cc3c2OCC(=O)N3)cc1
2.79%: activity change, negative = inhibition [6]
inactive: Potency [1] | Potency [2] | Potency [3] | Potency [4] | Potency [5]

CCOC(=O)[C@H](CCc1ccccc1)N[C@H](C)C(=O)N1C2CCCCC2C[C@H]1C(=O)O (some centres not stated)
inactive: Potency [1] | Potency [2] | Potency [3] | Potency [4] | Potency [5]
-29.8%: activity change, negative = inhibition [6]

[2H]C([2H])([2H])C(O)(CCO[C@@H](C)[C@H]1CC[C@H]2/C(=C/C=C3\C[C@@H](O)C[C@H](O)C3=C)CCC[C@]12C)C([2H])([2H])[2H]
-6.57%: activity change, negative = inhibition [6]
inactive: Potency [1] | Potency [2] | Potency [3] | Potency [4] | Potency [5]

Cc1cccc(C)c1NC(=O)C1CCCCN1C (configuration not stated)
-22.7%: activity change, negative = inhibition [6]
inactive: Potency [1] | Potency [2] | Potency [3] | Potency [4] | Potency [5]

Nc1nc(CC(=O)Nc2ccc(CCNC[C@H](O)c3ccccc3)cc2)cs1
-24.2%: activity change, negative = inhibition [6]
inactive: Potency [1] | Potency [2] | Potency [3] | Potency [4] | Potency [5]

C[C@]12C=CC(=O)C=C1CC[C@@H]1[C@@H]2[C@@H](O)C[C@@]2(C)[C@H]1CC[C@]2(O)C(=O)COC(=O)c1cccc(S(=O)(=O)O)c1
inactive: Potency [1] | Potency [2] | Potency [3] | Potency [4] | Potency [5]
-5.05%: activity change, negative = inhibition [6]

CC(C)(S)C(=O)N[C@@H](CS)C(=O)O
-16.1%: activity change, negative = inhibition [6]
inactive: Potency [1] | Potency [2] | Potency [3] | Potency [4] | Potency [5]

CN(C)/C(N)=N/C(=N)N
inactive: outcome [1] inactive [setting not given] | outcome [2] inactive [setting not given] | outcome [3] inactive [setting not given] | outcome [4] inactive [setting not given] | outcome [5] inactive [setting not given] | outcome [6] inactive [setting not given]

CC(=O)CCC1C(=O)N(c2ccccc2)N(c2ccccc2)C1=O
-21%: activity change, negative = inhibition [6]
inactive: Potency [1] | Potency [2] | Potency [3] | Potency [4] | Potency [5]

CCC(Oc1ccccc1)C(=O)N[C@@H]1C(=O)N2[C@@H]1SC(C)(C)[C@@H]2C(=O)O (some centres not stated)
-26.6% [at 114 µM]: activity change, negative = inhibition [6]
inactive: Potency [1] | Potency [2] | Potency [3] | Potency [4] | Potency [5]

NC[C@@H]1O[C@H](O[C@H]2[C@@H](O)[C@H](O[C@@H]3[C@@H](O)[C@H](N)C[C@H](N)[C@H]3O[C@H]3O[C@H](CO)[C@@H](O)[C@H](O)[C@H]3N)O[C@@H]2CO)[C@H](N)[C@@H](O)[C@@H]1O
inactive: activity change, negative = inhibition [1] -8.64% [at 0.573 µM] | outcome [2] inactive [at 0.573 µM] | outcome [3] inactive [at 0.573 µM] | activity change, negative = cytotoxicity [4] -20.5% [at 0.573 µM] | activity change, negative = cytotoxicity [5] -2.38% [at 0.702 µM] | outcome [6] inactive [at 0.702 µM]
